Drawing on PubChem BioAssay (EPA / NIEHS), this text covers outcome and AC50 for 14 compounds.

The structures appear in SMILES notation. Where “and” joins values, the source holds several entries; their conditions need not be identical. Equal values may be shown once. Inconclusive results are not listed. Some compounds were tested as several samples or in several runs, with calls that do not always agree. Calls of active or inactive are those of the source. The calls were made as follows: active = hit-call score of the fitted dose curve at least 0.9, where 1 is the maximum; inconclusive = response in the unintended direction; inactive = score below 0.9.

Test [1] deals with Retinoic acid receptor alpha (Homo sapiens) (UniProt P10276). As to the kind of experiment: NVS_NR_hRAR_Antagonist: NovaScreen (NVS) Nuclear Receptor Binding Assay for human Retinoic Acid Alpha Receptor Antagonism (RAR) (AID 2283358). In a few lines: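 Read-out: time-resolved FRET binding signal, 2 h post-dose, cell-free extracted protein. Antagonism scored as signal loss versus DMSO negative control. Primary single-concentration screen at 25 uM in duplicate; concentration series for actives.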

The target in test [2] is PGR (gene 5241) (UniProt P06401). The test can be described thus: NVS_NR_hPR: NovaScreen (NVS) Nuclear Receptor Binding Assay for human Progestron Receptor (PR) (AID 2283360).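 Also: active means loss of bound radioligand signal versus DMSO baseline.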 In short, it runs like this:
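Cell-free radioligand binding using receptor protein extracted from T47D cells, read by scintillation counting 18 hours after dosing. Loss of signal relative to DMSO baseline indicates displacement; primary screen single concentration 25 uM in duplicate, actives followed in concentration series.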

Test [3] concerns the target human Thyroid Receptor Alpha (TRa), THRA (gene 7067) (UniProt P10827). The test can be described thus: NVS_NR_hTRa_Antagonist: NovaScreen (NVS) Nuclear Receptor Binding Assay for human Thyroid Receptor Alpha Antagonism (TRa) (AID 2283362).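 Also: activity is loss of signal relative to DMSO baseline.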 In a few lines: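 Extracted protein, cell-free; 1 h incubation after dosing; AlphaLISA chemiluminescence binding readout. DMSO = baseline/neg ctrl; signal loss = activity. Primary: duplicate, 25 uM; secondary: conc. series on actives.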

Test [4] concerns the target Glucocorticoid receptor (Homo sapiens) (UniProt P04150). As to the kind of experiment: NVS_NR_hGR: NovaScreen (NVS) Nuclear Receptor Binding Assay for human Glucocorticoid Receptor (GR) (AID 2283363).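 As to AC50: activity is loss of specific radioligand binding signal relative to DMSO.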 In short, it runs like this:
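Filter scintillation readout of tritiated/iodinated radioligand displaced by test chemical; cell-free extracted protein; 16 h. DMSO = negative control/baseline. Duplicate single-point 25 uM screen, then concentration-response on actives.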

Test [5] concerns the target guinea pig Sigma Receptor, Non-selective Binding, SIGMAR1 (gene 100135589) (UniProt Q60492). The test can be described thus: NVS_OR_gSIGMA_NonSelective: NovaScreen (NVS) Nuclear Receptor Binding Assay for guinea pig Sigma Receptor, Non-selective Binding (AID 2283367). In short, it runs like this:
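Membranes from guinea pig brain incubated with radioligand and test chemical for 1 h, then filtered and scintillation-counted. Duplicate primary testing at 25 uM, with concentration-series follow-up for actives.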

Test [6] deals with human Adenosine Transporter (Adot), SLC29A1 (gene 2030) (UniProt Q99808). As to the kind of experiment: NVS_TR_hAdoT: NovaScreen (NVS) Transporter Assay for human Adenosine Transporter (Adot) (AID 2283368). In a few lines: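 Binding displacement on U937 extracted protein, read 1 h post-dose by filtration and scintillation counting. Primary duplicate test at 25 uM, then singleton concentration series with 50 uM top; DMSO baseline.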

Test [7] relates to guinea pig Dopamine Transporter (DAT), gene 100714898. As to the kind of experiment: NVS_TR_gDAT: NovaScreen (NVS) Transporter Assay for guinea pig Dopamine Transporter (DAT) (AID 2283369).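 Also: active compounds lower bound radioligand signal relative to DMSO.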 In a few lines:
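Scintillation counts of filter-retained radioligand report binding to guinea pig striatal membranes after 2 h. Activity scored as signal loss relative to DMSO, first at 25 uM in duplicate, then in concentration series to 50 uM.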

Test [8] concerns the target Peroxisome proliferator-activated receptor gamma (Homo sapiens) (UniProt P37231). As to the kind of experiment: NVS_NR_hPPARg: NovaScreen (NVS) Nuclear Receptor Binding Assay for human Peroxisome Proliferator-activated Receptor gamma (PPARg) (AID 2283370). In short, it runs like this:
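Chemicals were tested first in duplicate at 25 uM, then in concentration series if active. Binding to cell-free PPARg protein was measured by fluorescence polarization after 2 h, with loss of signal scored against DMSO.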

The target of test [9] is human Serotonin Transporter (SERT), SLC6A4 (gene 6532) (UniProt P31645). As to the kind of experiment: NVS_TR_hSERT: NovaScreen (NVS) Transporter Assay for human Serotonin Transporter (SERT) (AID 2283372). In a few lines:
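Human platelet membrane preparation; displacement of radioligand from serotonin transporter measured after 1 h by filtration and scintillation counting. Single 25 uM duplicate screen, then concentration series for actives, with DMSO as negative baseline.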

Test [10] deals with rat Serotonin Transporter (SERT), Slc6a4 (gene 25553) (UniProt P31652). As to the kind of experiment: NVS_TR_rSERT: NovaScreen (NVS) Transporter Assay for rat Serotonin Transporter (SERT) (AID 2283375). In short, it runs like this:
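Filtration-based radiodetection quantified loss of specific radioligand binding in rat forebrain membranes after 1 hour of chemical exposure, relative to DMSO. Chemicals were first tested in duplicate at 25 uM.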

Test [11] addresses Norway rat Vesicular Monoamine Transporter (VMAT2), neurotransmitter transporter, Slc18a2 (gene 25549) (UniProt Q01827). The test can be described thus: NVS_TR_rVMAT2: NovaScreen (NVS) Transporter Assay for Norway rat Vesicular Monoamine Transporter (VMAT2), neurotransmitter transporter (AID 2283376).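 Also: actives lower the bound radioligand signal below the DMSO level.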 In a few lines:
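Filter-based scintillation counting of radioligand bound to rat forebrain-derived VMAT2 protein, cell-free, 1 h post-dose. Signal loss relative to DMSO control scored; single-concentration duplicate screen (25 uM) followed by concentration-response testing of actives.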

Test [12] deals with human Norepinephrine Transporter (NET), SLC6A2 (gene 6530) (UniProt P23975). As to the kind of experiment: NVS_TR_hNET: NovaScreen (NVS) Transporter Assay for human Norepinephrine Transporter (NET) (AID 2283377).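 Also: cell-free membrane protein extracted from CHO cells expressing human NET; displacement of radioligand from human NET seen as loss of scintillation signal.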 In short, it runs like this:
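CHO cell extracts expressing the transporter; tritiated or iodinated tracer displaced competitively; filtration plus scintillation readout at 1 h. Single-point duplicates at 25 uM, concentration series for follow-up; activity = signal drop relative to DMSO.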

Test [13] addresses Estrogen receptor beta (Homo sapiens) (UniProt Q92731). The test can be described thus: OT_ER_ERbERb_1440: Odyssey Thera (OT) 24-hour HEK293T Protein-Complementation Assay for Estrogen Receptor-beta/-beta Homodimer (AID 2283380).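 Also: scored as signal increase over DMSO baseline for both agonists and antagonists.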 In a few lines: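 HEK293T cells stably expressing ER beta LBD (aa 310-547) homodimer fragment-complementation reporter, dosed 24 h. Cells formaldehyde-fixed, Draq5-stained; gain in nuclear (agonist) or nuclear plus cytoplasmic (antagonist) fluorescence versus DMSO read by laser scanning cytometry.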

In test [14] the target is human Peroxisome Proliferator-activated Receptor alpha (PPARa), PPARA (gene 5465) (UniProt Q07869). The test can be described thus: NVS_NR_hPPARa: NovaScreen (NVS) Nuclear Receptor Binding Assay for human Peroxisome Proliferator-activated Receptor alpha (PPARa) (AID 2283359).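 Also: activity means loss of TR-FRET signal versus DMSO baseline.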 In short, it runs like this: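 TR-FRET signal measured at 1 h post-dosing; loss-of-signal versus DMSO negative control taken as activity. Extracted gene-protein, cell-free format. Initial single-point duplicates at 25 uM, then concentration-response retests.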

The target in test [15] is Retinoic acid receptor alpha (Homo sapiens) (UniProt P10276). As to the kind of experiment: NVS_NR_hRARa_Agonist: NovaScreen (NVS) Nuclear Receptor Binding Assay for human Retinoic Acid Alpha Receptor Agonism (RAR) (AID 2283361). In a few lines: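 TR-FRET signal, 2 h post-dosing; cell-free extracted protein; DMSO = baseline, positive fitting direction; 25 uM single-point duplicate, then concentration series for actives.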

Test [16] deals with rat Androgen Receptor (AR), Ar (gene 24208) (UniProt P15207). The test can be described thus: NVS_NR_rAR: NovaScreen (NVS) Nuclear Receptor Binding Assay for rat Androgen Receptor (AR) (AID 2283366). In a few lines:
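Actives from a duplicate single-concentration (25 uM) primary run went on to concentration series. Displacement of radioligand was counted by filtration and scintillation, 18 h post-dose, using prostate extracts from testosterone-pretreated rats, with DMSO as baseline.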

Test [17] has as its system rat Norepinephrine Transporter (NET), gene 83511. As to the kind of experiment: NVS_TR_rNET: NovaScreen (NVS) Transporter Assay for rat Norepinephrine Transporter (NET) (AID 2283373). In short, it runs like this:
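Competitive radioligand displacement at the rat NET using forebrain membrane preparations, 1 h incubation, filter-based scintillation readout. Primary testing in duplicate at a single 25 uM concentration; confirmed actives retested across concentrations.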

For test [18], the target named is Agonist Androgen Response Element (ARE), AR (gene 367) (UniProt P10275). The test can be described thus: OT_AR_ARELUC_AG_1440: Odyssey Thera (OT) 24-hour CHO-K1 Luciferase Assay for Agonist Androgen Response Element (ARE) (AID 2283379). In a few lines: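 Gain-of-signal reporter endpoint: cells (CHO-K1, hamster) are treated 24 h, luciferin/ATP reagent added, and luminescence compared with DMSO baseline.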

Test [19] addresses Nuclear receptor subfamily 1 group I member 2 (Homo sapiens) (UniProt O75469). As to the kind of experiment: NVS_NR_hPXR: NovaScreen (NVS) Nuclear Receptor Binding Assay for human Pregnane X Receptor (PXR) (AID 2283365).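 Also: a drop in FRET signal versus DMSO baseline means the compound binds.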 In a few lines:
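Human PXR protein, cell-free; compound added, incubated 2 h, TR-FRET read. Signal decrease vs DMSO = binding. Screened 25 uM duplicate, actives re-run as dilution series.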

Retinoic acid receptor alpha (Homo sapiens), sequence (P10276 whole entry, looked up): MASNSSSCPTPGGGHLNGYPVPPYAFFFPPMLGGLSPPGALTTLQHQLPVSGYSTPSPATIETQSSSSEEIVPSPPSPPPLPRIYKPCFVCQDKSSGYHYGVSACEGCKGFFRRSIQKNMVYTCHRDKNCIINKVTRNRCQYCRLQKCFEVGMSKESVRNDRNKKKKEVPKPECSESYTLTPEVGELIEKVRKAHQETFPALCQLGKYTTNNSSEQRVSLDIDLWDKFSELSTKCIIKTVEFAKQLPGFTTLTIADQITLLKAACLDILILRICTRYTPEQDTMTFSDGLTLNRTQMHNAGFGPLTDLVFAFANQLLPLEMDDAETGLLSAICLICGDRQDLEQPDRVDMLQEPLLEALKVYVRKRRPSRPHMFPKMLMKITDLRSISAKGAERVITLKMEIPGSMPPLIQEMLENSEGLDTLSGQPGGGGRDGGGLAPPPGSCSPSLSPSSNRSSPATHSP
human Thyroid Receptor Alpha (TRa), THRA (gene 7067), sequence (P10827 whole entry, looked up): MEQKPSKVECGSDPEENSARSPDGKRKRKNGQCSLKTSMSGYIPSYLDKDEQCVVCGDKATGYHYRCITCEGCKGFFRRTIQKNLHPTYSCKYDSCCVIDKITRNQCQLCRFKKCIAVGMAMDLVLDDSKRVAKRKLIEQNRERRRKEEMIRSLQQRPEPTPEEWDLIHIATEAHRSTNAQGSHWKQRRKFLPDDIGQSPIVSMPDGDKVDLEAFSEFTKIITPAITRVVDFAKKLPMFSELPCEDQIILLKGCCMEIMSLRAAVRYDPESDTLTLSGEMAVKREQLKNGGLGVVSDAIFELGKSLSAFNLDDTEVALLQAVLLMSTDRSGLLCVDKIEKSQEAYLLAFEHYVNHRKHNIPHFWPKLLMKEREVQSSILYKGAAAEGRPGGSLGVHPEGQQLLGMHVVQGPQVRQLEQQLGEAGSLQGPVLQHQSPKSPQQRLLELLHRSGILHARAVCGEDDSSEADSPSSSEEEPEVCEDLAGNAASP
guinea pig Sigma Receptor, Non-selective Binding, SIGMAR1 (gene 100135589), sequence (Q60492 whole entry, looked up): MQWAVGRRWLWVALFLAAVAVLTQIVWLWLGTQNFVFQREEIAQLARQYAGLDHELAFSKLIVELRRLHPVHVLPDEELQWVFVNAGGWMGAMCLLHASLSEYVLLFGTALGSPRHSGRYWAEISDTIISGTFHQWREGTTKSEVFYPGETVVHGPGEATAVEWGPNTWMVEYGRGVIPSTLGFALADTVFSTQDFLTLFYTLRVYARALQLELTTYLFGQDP
Glucocorticoid receptor (Homo sapiens), sequence (P04150 whole entry, looked up): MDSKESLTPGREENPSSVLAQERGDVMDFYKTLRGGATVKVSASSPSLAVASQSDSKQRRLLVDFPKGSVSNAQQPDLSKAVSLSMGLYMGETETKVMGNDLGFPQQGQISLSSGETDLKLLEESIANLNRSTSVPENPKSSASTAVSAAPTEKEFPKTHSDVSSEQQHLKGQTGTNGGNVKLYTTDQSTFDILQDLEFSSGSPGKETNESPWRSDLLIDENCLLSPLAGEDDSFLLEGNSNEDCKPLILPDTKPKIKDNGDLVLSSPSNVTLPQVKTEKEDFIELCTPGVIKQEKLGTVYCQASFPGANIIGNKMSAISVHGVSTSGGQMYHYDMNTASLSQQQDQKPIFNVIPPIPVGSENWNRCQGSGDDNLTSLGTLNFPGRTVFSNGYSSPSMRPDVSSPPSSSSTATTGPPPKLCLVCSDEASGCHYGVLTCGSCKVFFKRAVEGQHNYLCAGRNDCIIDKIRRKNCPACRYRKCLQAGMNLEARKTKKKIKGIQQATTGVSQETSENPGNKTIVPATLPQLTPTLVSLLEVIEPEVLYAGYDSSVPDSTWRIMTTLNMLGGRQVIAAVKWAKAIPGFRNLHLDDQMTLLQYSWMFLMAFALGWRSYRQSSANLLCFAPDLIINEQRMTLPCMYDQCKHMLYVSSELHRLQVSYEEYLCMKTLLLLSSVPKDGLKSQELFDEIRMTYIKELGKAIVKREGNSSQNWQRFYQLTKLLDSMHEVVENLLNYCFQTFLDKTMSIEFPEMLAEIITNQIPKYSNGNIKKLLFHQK
human Norepinephrine Transporter (NET), SLC6A2 (gene 6530), sequence (P23975 whole entry, looked up): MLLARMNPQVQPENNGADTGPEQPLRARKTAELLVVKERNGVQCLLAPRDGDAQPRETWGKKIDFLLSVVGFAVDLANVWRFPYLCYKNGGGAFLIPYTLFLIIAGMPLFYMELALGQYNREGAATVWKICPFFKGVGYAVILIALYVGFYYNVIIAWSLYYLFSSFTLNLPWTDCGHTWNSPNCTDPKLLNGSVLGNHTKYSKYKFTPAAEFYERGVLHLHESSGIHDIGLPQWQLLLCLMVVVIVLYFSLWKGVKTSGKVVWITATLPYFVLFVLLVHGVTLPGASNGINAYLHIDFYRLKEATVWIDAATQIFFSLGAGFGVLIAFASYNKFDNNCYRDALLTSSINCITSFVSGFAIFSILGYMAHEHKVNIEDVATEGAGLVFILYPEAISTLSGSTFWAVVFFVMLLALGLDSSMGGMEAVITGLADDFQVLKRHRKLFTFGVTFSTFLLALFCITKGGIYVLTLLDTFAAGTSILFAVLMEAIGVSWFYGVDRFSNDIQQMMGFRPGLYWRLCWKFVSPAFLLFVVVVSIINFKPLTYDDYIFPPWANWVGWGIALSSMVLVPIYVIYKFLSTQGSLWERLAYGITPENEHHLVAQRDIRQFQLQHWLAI
Peroxisome proliferator-activated receptor gamma (Homo sapiens), sequence (P37231 whole entry, looked up): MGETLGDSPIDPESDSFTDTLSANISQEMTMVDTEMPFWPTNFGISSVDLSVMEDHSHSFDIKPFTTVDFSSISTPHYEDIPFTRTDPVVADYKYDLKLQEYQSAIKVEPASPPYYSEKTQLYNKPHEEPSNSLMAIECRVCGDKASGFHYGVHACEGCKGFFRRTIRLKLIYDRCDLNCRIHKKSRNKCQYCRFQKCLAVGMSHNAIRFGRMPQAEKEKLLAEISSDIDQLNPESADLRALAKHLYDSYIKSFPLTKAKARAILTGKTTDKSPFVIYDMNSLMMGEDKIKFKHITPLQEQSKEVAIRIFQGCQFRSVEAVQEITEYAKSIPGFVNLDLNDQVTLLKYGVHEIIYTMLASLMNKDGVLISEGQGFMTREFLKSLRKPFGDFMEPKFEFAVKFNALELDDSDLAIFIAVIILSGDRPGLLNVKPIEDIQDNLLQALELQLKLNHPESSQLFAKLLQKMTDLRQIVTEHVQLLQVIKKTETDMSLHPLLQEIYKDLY
Norway rat Vesicular Monoamine Transporter (VMAT2), neurotransmitter transporter, Slc18a2 (gene 25549), sequence (Q01827 whole entry, looked up): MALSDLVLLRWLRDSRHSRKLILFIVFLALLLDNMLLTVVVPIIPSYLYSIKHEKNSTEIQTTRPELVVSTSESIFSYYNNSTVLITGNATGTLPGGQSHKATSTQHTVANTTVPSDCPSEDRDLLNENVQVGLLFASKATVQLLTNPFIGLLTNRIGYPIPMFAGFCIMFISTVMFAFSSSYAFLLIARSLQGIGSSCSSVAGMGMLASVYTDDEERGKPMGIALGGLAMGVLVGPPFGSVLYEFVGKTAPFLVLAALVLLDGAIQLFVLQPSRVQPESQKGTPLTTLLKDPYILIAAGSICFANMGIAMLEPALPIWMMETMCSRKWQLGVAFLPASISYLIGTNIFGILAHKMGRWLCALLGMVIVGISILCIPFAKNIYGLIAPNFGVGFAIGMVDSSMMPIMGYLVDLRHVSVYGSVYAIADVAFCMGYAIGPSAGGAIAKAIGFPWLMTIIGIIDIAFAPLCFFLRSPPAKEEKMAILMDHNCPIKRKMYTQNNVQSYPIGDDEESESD
Estrogen receptor beta (Homo sapiens), sequence (Q92731 whole entry, looked up, the tested form may be a part): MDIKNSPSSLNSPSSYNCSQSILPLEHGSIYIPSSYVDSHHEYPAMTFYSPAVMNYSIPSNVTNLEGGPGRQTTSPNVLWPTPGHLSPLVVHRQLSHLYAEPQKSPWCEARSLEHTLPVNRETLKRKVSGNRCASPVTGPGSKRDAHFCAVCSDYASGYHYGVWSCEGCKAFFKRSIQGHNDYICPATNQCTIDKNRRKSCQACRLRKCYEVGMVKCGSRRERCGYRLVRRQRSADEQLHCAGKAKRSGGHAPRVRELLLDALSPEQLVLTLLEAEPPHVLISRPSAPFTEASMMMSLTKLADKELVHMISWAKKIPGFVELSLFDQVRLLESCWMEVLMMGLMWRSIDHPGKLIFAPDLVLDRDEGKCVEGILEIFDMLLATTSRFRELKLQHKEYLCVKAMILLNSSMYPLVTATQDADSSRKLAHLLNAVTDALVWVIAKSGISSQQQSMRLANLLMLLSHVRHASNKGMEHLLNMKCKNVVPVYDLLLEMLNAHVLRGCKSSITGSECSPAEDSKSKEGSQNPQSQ
Nuclear receptor subfamily 1 group I member 2 (Homo sapiens), sequence (O75469 whole entry, looked up): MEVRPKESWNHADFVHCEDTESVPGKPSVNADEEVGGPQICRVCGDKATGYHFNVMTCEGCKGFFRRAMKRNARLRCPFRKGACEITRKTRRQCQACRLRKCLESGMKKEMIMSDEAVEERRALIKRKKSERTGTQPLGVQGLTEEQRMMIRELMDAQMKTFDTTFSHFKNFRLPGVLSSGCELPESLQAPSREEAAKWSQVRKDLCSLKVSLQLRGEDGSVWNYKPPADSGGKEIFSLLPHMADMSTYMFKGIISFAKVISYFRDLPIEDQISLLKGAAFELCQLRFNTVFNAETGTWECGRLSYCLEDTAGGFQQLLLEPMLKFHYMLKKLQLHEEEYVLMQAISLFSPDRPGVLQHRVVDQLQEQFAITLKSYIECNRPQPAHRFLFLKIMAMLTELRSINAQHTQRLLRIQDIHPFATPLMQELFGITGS

On to `CCCN(CCOc1c(Cl)cc(Cl)cc1Cl)C(=O)n1ccnc1`, for which the call in test [1], in test [2], in test [4], in test [8] and in test [13] was inactive. For the same compound, the AC50 (as a rule, the midpoint of the concentration-response curve, whichever way the signal moves) in test [3] is 6.39 µM (active); in [5] it was 8.36 µM (active); in [6] it was 8.65 µM (active); in test [7], 6.57 µM (active); in [9], 2.17 µM (active); in test [10], 3.82 µM (active). Besides, the concentration at half-maximal activity (AC50) in test [11] is 7.49 µM (active); in [12], 5.14 µM (active).
In the case of `COC(=O)c1ccccc1S(=O)(=O)NC(=O)N(C)c1nc(C)nc(OC)n1`, the call in test [1] was inactive.
With `CNC(=O)CSP(=S)(OC)OC`, in [2], the AC50 is 6.3 µM (active). Also, the outcome in [3], in [8] and in [13] was inactive.
As to `Oc1ccc(Cl)cc1Cc1ccccc1`, the outcome in test [1], in test [14], in [15], in test [6], in [7] and in [8] was inactive. Moreover, the compound was called inactive in test [10], in test [11] and in test [18]. For the same compound, the AC50 in test [2] is 16.5 µM (active) [middle of 6 runs]; in test [16], 12.3 µM (active) [middle of 6 runs]; in [6] it was 39.8 µM (active) and 25.2 µM (active) and 36.3 µM (active); in test [7] it was 12.8 µM (active) [middle of 5 runs]; in [17], 18.6 µM (active) [middle of 6 runs]; in [11], 13.8 µM (active). In addition, the values for the AC50 in [12] and in test [13] were 3.98 µM (active) [middle of 6 runs] and 12 µM (active), respectively.
For the compound `CCOc1nc(NC)nc(NC(=O)NS(=O)(=O)c2ccccc2C(=O)OC)n1`, the result in test [2], in [3], in test [4], in [16] and in [8] was inactive.
Consider `O=[N+]([O-])c1c(Cl)c(Cl)c(Cl)c(Cl)c1Cl`, for which the outcome in test [1], in test [3], in test [4], in test [16] and in test [13] was inactive. Moreover, the AC50 in test [8] is 38.1 µM (active).
With `O=C1c2ccccc2C(=O)N1SC(Cl)(Cl)Cl`, the call in test [1], in [8] and in [13] was inactive.
Consider `CC[C@H](C)[C@H]1O[C@]2(C=C[C@@H]1C)C[C@@H]1C[C@@H](C/C=C(\C)[C@@H](O[C@H]3C[C@H](OC)[C@@H](O[C@H]4C[C@H](OC)[C@@H](O)[C@H](C)O4)[C@H](C)O3)[C@@H](C)/C=C/C=C3\CO[C@@H]4[C@H](O)C(C)=C[C@@H](C(=O)O1)[C@]34O)O2` (tested in a mixture with another compound), for which the AC50 in [1] is 12.2 µM (active); in [3] it was 12 µM (active); in test [4], 8.5 µM (active); in test [12] it was 5.03 µM (active). Besides, the call in test [2], in test [5] and in [8] was inactive.
Consider `ClC1C(Cl)C(Cl)C(Cl)C(Cl)C1Cl` (centres undefined), for which the result in test [2], in test [19] and in test [13] was inactive. Further, the AC50 in test [7] was 9.83 µM (active) and 3.74 µM (active).
Consider `O=[N+]([O-])/N=C1\NCCN1Cc1ccc(Cl)nc1`, for which the outcome in test [1], in test [3], in [4], in test [16], in [8] and in [18] was inactive. The outcome in [13] was inactive.
Consider `N#Cc1c(Cl)c(Cl)c(Cl)c(C#N)c1Cl`, for which the outcome in test [2] and in [9] was inactive. For the same compound, the AC50 is 36.9 µM (active) in test [15]; 40.5 µM (active) in test [3]; 0.177 µM (active) in test [4]; 0.495 µM (active) in test [8]; 8.2 µM (active) in test [10]; 0.338 µM (active) in test [13].
With `COc1nn(CSP(=S)(OC)OC)c(=O)s1`, the outcome in test [2], in test [3], in test [4], in test [8] and in [13] was inactive. Also, the AC50 in test [5] is 10.7 µM (active).
For the compound `CC(C)(C)C(O)C(Oc1ccc(Cl)cc1)n1cncn1` (centres undefined), the compound was called inactive in test [1], in test [14], in test [2], in [3] and in test [8]. The AC50 in test [19] was 25 µM (active); in test [7] it was 1.08 µM (active) and 1.75 µM (active) and 869 nM (active); in test [13], 55.6 µM (active).
As to `CC(C)(C)C(O)/C(=C\c1ccc(Cl)cc1Cl)n1cncn1` (centres undefined), the concentration at half-maximal activity (AC50) in test [2] was 0.667 µM (active); in [19], 0.281 µM (active); in [5] it was 1.25 µM (active). For the same compound, the call in test [8] and in [13] was inactive.
